This note sets out measurements from ChEMBL document CHEMBL3988442, “University of Dundee, Small-Polar-MMV Screening Library” (2021).

For some of these results: Results with a measured potency or affinity are listed apart.

Common to all, as to parameters: scale not given: direction of the effect not stated beside the values
Test [1] concerns the target Protein translocase subunit SecA (Escherichia coli (strain K12)) (UniProt P10408). Nature of the test: Assay to Identify E. coli SecA ATPase Inhibitors. Format: functional. Particulars: 30 µM.
In test [2] the target is T1, Ubiquitin-activating enzyme e1, putative (Leishmania donovani (strain BPK282A1)) (UniProt E9BSI1).
T1 sequence (whole entry): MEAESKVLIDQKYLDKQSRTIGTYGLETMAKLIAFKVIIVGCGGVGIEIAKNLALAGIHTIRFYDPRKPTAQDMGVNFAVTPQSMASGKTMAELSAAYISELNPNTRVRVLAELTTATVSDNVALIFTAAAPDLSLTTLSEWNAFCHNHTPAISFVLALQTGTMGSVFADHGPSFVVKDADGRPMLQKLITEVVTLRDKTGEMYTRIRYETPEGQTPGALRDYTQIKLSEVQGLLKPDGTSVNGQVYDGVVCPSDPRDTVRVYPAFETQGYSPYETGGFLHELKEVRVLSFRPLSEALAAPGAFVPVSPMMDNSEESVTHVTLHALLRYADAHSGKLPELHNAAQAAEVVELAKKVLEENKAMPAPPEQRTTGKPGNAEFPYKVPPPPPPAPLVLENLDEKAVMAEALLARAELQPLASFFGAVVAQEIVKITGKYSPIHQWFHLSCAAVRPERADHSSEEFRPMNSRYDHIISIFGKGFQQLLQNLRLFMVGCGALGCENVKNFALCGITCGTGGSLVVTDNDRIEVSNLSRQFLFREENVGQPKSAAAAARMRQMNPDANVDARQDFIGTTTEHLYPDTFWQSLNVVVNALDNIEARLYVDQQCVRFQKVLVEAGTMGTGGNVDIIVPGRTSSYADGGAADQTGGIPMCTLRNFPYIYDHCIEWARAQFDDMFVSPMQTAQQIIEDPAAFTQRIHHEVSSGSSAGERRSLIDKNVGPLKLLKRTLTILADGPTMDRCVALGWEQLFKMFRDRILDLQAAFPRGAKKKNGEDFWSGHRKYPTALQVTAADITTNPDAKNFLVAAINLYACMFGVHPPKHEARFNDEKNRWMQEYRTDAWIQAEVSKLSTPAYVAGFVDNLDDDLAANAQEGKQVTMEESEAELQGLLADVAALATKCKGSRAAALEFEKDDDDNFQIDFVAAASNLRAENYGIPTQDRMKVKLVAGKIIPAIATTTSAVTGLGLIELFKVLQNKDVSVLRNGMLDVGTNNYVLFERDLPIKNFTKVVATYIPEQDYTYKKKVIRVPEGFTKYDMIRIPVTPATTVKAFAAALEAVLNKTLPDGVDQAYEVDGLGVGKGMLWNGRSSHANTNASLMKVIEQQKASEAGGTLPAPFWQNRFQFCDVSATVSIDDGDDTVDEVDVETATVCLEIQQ
Nature of the test: Leishmania donovani Ubiquitin Activating Enzyme (LdE1). The format is functional. Particulars: 30 µM.

Test [3] addresses AMP-activated protein kinase, AMPK (Homo sapiens) (UniProt P54646+O43741+P54619+Q9UGJ0+Q9Y478+Q13131+Q9UGI9). Description: AMP-dependent Kinase enzyme assay. An in vitro enzyme assay that detects ADP turnover that is directly proportional to AMPK activity. This uses naive AMPK that is activated during the assay with MK-8722. Format: functional. The conditions noted are these: 30 µM.

In test [4] the target is Sialic acid-binding Ig-like lectin 9 (Homo sapiens) (UniProt Q9Y336). Nature of the test: Hs-Siglec9 ALPHAscreen SOP 20170721. The conditions noted are these: 10 µM. (In general: Alpha assays give light when donor and acceptor beads are brought close together.)
The test system of the next test is Trypanosoma cruzi. Description: Trypanosoma cruzi phosphomannomutase and mannose-1-phosphate guanylyltransferase assay. The format is functional. The conditions noted are these: 10 µM.
The target of test [5] is T2, Arginase-2, mitochondrial (Homo sapiens) (UniProt P78540).
T2 sequence (whole entry): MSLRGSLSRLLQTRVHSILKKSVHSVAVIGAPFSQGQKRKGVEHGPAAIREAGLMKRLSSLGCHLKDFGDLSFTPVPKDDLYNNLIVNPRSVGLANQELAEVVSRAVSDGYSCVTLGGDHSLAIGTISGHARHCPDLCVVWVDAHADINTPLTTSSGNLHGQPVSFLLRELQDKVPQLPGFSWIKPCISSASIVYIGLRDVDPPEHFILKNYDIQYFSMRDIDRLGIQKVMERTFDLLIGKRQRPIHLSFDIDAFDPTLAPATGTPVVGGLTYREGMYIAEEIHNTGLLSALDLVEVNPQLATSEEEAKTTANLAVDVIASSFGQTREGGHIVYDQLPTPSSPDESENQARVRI
Description: in vitro enzyme assay to detect the production of urea directly proportional to the activity of Arginase II. Further: in the data most compounds retested in dose-response had high values. The format is functional. The conditions noted are these: 33.3 µM.

The target of test [6] is T3, Proteasome subunit beta (Trypanosoma cruzi) (UniProt O96673).
T3 sequence (whole entry): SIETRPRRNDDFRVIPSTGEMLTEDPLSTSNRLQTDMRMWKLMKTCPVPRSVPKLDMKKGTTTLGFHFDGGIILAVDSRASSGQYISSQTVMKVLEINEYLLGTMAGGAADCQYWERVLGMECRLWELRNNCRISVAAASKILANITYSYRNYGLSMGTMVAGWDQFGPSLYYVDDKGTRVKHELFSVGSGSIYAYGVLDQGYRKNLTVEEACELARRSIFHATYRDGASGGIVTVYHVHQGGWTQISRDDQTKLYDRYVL
Nature of the test: Trypanosoma cruzi proteasome chymotrypsin-like activity (TcProtChymo) assay. Further: in the data most compounds retested in dose-response had high values. Format: functional. Particulars: 9.37 µM.

The species entered for another test is Homo sapiens. Nature of the test: To identify inhibition of the IFN signalling (Jak-Stat) pathway via expression of an eGFP reporter gene under the control of an IFN-stimulated response element (ISRE) containing MxA promoter. Format: functional. Particulars: 30 µM. On the technique in general: Reporter assays use an easily measured gene product as a stand-in for the process of interest.

Test [7] concerns the target T4, Tyrosyl-tRNA synthetase, putative (Trypanosoma cruzi (strain CL Brener)) (UniProt Q4DSP6).
T4 sequence (whole entry): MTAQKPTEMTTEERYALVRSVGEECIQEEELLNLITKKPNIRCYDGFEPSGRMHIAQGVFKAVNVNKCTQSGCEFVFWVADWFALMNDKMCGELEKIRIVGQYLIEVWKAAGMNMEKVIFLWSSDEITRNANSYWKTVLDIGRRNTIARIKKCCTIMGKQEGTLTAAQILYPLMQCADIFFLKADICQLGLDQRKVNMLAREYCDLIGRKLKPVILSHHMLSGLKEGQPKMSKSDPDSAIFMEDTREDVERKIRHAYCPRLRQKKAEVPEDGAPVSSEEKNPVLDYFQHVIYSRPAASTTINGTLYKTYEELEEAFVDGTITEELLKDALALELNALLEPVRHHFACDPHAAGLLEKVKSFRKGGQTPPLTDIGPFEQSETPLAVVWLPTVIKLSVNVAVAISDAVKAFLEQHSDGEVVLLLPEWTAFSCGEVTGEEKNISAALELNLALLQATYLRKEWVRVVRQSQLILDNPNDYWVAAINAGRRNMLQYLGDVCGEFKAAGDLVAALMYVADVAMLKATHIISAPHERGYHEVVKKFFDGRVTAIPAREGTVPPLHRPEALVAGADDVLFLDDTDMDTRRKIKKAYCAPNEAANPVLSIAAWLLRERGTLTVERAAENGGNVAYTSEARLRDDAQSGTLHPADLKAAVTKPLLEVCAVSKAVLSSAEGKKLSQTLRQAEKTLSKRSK
Description: Trypanosoma cruzi tyrosyl tRNA synthetase (TcYRS) _High Tyrosine SOP. Further: in the data most compounds retested in dose-response had high values. Format: functional. The conditions noted are these: 30 µM.

For test [8], the target named is T4, Tyrosyl-tRNA synthetase, putative (Trypanosoma cruzi (strain CL Brener)). Description: Trypanosoma cruzi tyrosyl tRNA synthetase (TcYRS) SOP. The format is functional. Particulars: 30 µM.
For test [9], the target named is Chromo domain-containing protein 1 (Saccharomyces cerevisiae (strain ATCC 204508 / S288c) (Baker's yeast)) (UniProt P32657). Nature of the test: ScCHD-1 Enzyme Inhibition Assay. Further: in the data most compounds retested in dose-response had high values. The format is functional. Particulars: 30 µM.
Sequence of Chromo domain-containing protein 1 (Saccharomyces cerevisiae (strain ATCC 204508 / S288c) (Baker's yeast)) (P32657 whole entry, the tested form may be a part): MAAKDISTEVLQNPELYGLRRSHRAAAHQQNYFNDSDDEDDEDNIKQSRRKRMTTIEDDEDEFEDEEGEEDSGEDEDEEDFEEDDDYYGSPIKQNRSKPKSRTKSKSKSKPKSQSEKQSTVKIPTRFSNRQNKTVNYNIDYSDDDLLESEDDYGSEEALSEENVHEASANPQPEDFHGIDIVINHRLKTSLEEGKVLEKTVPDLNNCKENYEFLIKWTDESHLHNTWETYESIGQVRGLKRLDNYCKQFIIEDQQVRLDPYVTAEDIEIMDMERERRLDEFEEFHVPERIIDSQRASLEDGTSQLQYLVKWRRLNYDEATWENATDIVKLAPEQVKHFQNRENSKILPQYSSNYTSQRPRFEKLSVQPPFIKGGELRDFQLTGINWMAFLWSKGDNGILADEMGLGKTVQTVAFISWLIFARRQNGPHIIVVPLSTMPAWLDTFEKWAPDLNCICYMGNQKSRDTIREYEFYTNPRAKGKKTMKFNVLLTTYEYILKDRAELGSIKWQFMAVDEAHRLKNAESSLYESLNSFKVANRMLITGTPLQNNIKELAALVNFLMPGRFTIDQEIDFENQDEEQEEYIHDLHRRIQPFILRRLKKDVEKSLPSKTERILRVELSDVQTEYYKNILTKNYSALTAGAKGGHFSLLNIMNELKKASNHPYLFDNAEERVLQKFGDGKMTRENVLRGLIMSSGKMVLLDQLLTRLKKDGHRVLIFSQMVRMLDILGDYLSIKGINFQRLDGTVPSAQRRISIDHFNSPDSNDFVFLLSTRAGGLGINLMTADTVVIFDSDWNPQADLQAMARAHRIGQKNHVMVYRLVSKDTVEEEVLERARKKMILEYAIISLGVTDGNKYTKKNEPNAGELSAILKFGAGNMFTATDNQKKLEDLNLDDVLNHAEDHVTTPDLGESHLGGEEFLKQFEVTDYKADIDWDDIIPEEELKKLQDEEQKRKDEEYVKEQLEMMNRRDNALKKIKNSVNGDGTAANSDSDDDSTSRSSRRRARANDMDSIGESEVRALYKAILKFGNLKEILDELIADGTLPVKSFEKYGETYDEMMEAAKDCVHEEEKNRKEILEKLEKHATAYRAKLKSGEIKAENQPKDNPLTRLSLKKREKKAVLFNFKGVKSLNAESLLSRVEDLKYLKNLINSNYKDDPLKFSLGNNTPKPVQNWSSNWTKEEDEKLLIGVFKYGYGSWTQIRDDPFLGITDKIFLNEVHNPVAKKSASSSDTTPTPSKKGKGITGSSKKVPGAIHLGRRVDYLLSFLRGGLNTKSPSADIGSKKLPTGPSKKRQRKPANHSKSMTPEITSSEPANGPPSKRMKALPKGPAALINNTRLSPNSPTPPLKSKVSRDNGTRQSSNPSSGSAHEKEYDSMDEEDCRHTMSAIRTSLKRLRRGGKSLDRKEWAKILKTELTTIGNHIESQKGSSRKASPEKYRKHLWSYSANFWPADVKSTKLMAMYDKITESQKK

Sequence of Protein translocase subunit SecA (Escherichia coli (strain K12)) (P10408 whole entry): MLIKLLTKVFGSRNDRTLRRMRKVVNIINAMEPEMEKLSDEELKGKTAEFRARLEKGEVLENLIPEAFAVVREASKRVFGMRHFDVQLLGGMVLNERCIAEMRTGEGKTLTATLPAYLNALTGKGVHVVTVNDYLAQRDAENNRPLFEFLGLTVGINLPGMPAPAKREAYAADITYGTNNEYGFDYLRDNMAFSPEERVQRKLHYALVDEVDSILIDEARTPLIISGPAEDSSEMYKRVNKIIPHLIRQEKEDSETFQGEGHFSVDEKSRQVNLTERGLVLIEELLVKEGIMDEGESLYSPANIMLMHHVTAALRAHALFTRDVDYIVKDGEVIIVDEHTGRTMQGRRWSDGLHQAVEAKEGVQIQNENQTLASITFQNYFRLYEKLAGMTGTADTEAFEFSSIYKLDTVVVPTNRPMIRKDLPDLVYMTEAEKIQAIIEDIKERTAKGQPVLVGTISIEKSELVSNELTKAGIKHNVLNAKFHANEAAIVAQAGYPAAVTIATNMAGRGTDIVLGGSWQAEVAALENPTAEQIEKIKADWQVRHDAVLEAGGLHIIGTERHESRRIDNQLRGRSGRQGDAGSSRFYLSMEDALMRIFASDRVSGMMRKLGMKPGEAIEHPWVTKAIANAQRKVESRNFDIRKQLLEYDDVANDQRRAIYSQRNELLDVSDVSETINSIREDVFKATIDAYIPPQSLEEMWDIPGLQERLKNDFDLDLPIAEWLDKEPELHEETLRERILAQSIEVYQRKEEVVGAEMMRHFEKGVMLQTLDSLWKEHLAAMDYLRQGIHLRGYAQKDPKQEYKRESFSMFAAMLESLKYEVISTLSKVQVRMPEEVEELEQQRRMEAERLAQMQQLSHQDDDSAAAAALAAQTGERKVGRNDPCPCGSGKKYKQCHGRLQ
Sequence of Sialic acid-binding Ig-like lectin 9 (Homo sapiens) (Q9Y336 whole entry): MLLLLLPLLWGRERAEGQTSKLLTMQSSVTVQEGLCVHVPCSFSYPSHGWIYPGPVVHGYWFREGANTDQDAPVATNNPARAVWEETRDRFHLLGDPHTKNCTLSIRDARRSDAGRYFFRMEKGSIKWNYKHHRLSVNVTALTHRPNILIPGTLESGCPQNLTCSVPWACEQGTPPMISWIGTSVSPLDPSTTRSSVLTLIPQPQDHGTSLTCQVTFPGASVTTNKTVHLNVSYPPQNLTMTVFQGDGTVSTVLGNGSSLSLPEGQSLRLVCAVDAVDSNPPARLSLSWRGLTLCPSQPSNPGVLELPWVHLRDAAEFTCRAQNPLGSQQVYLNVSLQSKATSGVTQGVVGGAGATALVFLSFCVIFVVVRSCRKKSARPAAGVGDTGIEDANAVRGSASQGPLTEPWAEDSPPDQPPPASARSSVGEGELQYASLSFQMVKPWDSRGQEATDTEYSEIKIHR

Turning to `c1coc(-c2noc(CN3CCCC(Cn4cncn4)C3)n2)c1` (stereo unspecified), the Percent Effect in test [1] is -6.64%; in [2] it was 7.59%; in test [3], -3.53%; in [4] it was 4.26%; in the test with Trypanosoma cruzi it was 6.14%; in test [5] it was -3.04%. For the same compound, the Percent Effect in [6] was 2.05%; in the test filed under Homo sapiens, 3.63%; in test [7], -1.48%; in test [8] it was 11.4%; in test [9], -5.56%.

As to `CCC1CN(CCC(=O)N(C)C)CCN1CCOC` (stereo unspecified), the Percent Effect in [1] was -1.46%; in test [2], 16.2%; in test [3] it was -11.9%; in test [4] it was 3.32%; in the test on Trypanosoma cruzi it was 2.74%; in test [5], -0.401%. The Percent Effect was 5.04% in test [6]; -13.9% in the test listed under Homo sapiens; 8.37% in test [7]; 25.9% in [8]; -3.8% in test [9].

Regarding `CCc1nnc2n1CCN(CC(=O)Nc1cc(C(C)(C)C)nn1C)C2`, the Percent Effect was -1.62% in [1]; 5.26% in [2]; 1.91% in [3]; 0.565% in test [4]; -3.38% in the test with Trypanosoma cruzi; 4.6% in test [5]. The Percent Effect amounted to 2.17% in test [6]; 2.83% in the test listed under Homo sapiens; 3.43% in test [7]; 9.76% in test [8]; 2.88% in test [9].

For `Cc1cc(-c2cnc(NC3CCCC3)nc2-c2ccoc2C)on1`, the Percent Effect in test [1] is -2.76%; in test [2] it was 14.9%; in [3] it was 65.2%; in [4] it was 4.01%; with Trypanosoma cruzi, 0.395%; in [5], -0.696%. For the same compound, the Percent Effect in test [6] was 5.77%; in the test listed under Homo sapiens it was 14.7%; in test [7] it was 6.45%; in [8], 3.9%; in test [9], -16%.

For `Fc1ccccc1-c1noc2c1CN(CC1CC1)CC2`, the Percent Effect is -0.719% in test [1]; 13.7% in [2]; 1.26% in test [3]; 4.91% in [4]; 5.68% in the test on Trypanosoma cruzi; 1.36% in test [5]. For the same compound, the Percent Effect in test [6] is 17%; in the test filed under Homo sapiens, 11.6%; in [7], 7.53%; in test [8] it was 20%; in test [9], -0.386%.

Regarding `O=C(c1cnc(-c2ccco2)s1)N1CCCC1Cn1cccn1` (stereo unspecified), the Percent Effect in test [1] is -4.62%; in test [2] it was 3.8%; in test [3] it was 8.45%; in [4] it was 0.321%; with Trypanosoma cruzi, 2.97%; in [5], 1.5%. For the same compound, the Percent Effect turned out to be 9.09% in test [6]; 13% in the test listed under Homo sapiens; 7.29% in test [7]; 5.06% in test [8]; 0.437% in test [9].

On to `Cc1cc(CN2CCCC2c2c(C)nn(C)c2Cl)no1` (stereo unspecified), for which the Percent Effect in test [1] is -2.25%; in test [2] it was 21.1%; in [3], -2.49%; in [4], -2.11%; with Trypanosoma cruzi, 3.46%; in test [5] it was 3.24%. In addition, the Percent Effect is 13.4% in test [6]; 3.96% in the test listed under Homo sapiens; 10.3% in test [7]; 28.4% in test [8]; -10.3% in test [9].

`CSc1cccc(CNC(=O)C2CC(=O)N(CCN(C)C)C2)c1` (stereo unspecified): the Percent Effect was 0.794% in test [1]; 5.33% in test [2]; -10.1% in [3]; 4.4% in [4]; -2.82% in the test with Trypanosoma cruzi; 1.56% in [5]. The Percent Effect was 15.7% in test [6]; 9.77% in the test filed under Homo sapiens; 4.92% in test [7]; 13.6% in test [8]; -3.47% in [9].

As to `CC(C)NC(=O)[C@H]1C[C@@H]2[C@@H](C1)OCCN2Cc1cnn(C)c1`, the Percent Effect in test [1] is -3.53%; in test [2], 0%; in test [3] it was 4.75%; in test [4], 2.29%; in the test on Trypanosoma cruzi it was -5.6%; in test [5], -50%. The Percent Effect in [6] was 4.44%; in the test listed under Homo sapiens it was -6.54%; in test [7] it was 3.12%; in test [8], 10%; in [9], -4.52%.

For the compound `O=C(c1cccc2c1OCO2)N1CCCC1c1noc(C2CC2)n1` (stereo unspecified), the Percent Effect in test [1] is -5.41%; in test [2], 5.06%; in [3], -1.36%; in test [4], -1.04%; in the test with Trypanosoma cruzi, 10.5%; in test [5], -3.42%. For the same compound, the Percent Effect in test [6] was -2.38%; in the test filed under Homo sapiens, 5%; in [7] it was 4.43%; in test [8], 11.4%; in test [9], -6.85%.

In the case of `Cc1cc(C(=O)N2CCCCC2C)ccc1NCCCO` (stereo unspecified), the Percent Effect in test [1] is -2.03%; in test [2] it was -2.6%; in test [3], 3.91%; in test [4], 5.61%; with Trypanosoma cruzi it was -3%; in test [5] it was 0.712%. In addition, the Percent Effect in test [6] is 4.73%; in the test filed under Homo sapiens, -4.27%; in [7], 3.88%; in [8], 7.32%; in [9], -0.238%.
